According to ChEMBL document CHEMBL2218924, “A broad activity screen in support of a chemogenomic map for kinase signalling research and drug discovery” (Biochem J, 2013):

Experiments:
[1] = target: Ribosomal protein S6 kinase alpha-1 (Homo sapiens) (UniProt Q15418); details: at 1 µM
[2] = target: Ribosomal protein S6 kinase alpha-1 (Homo sapiens) (UniProt Q15418); details: at 10 µM
[3] = target: Ribosomal protein S6 kinase alpha-3 (Homo sapiens) (UniProt P51812); details: at 1 µM
[4] = target: Ribosomal protein S6 kinase alpha-3 (Homo sapiens) (UniProt P51812); details: at 10 µM
[5] = target: Ribosomal protein S6 kinase alpha-2 (Homo sapiens) (UniProt Q15349); details: at 1 µM
[6] = target: Ribosomal protein S6 kinase alpha-2 (Homo sapiens) (UniProt Q15349); details: at 10 µM
[7] = target: Ribosomal protein S6 kinase alpha-6 (Homo sapiens) (UniProt Q9UK32); details: at 1 µM
[8] = target: Ribosomal protein S6 kinase alpha-6 (Homo sapiens) (UniProt Q9UK32); details: at 10 µM
[9] = target: Mitogen-activated protein kinase 14 (Homo sapiens) (UniProt Q16539); details: at 1 µM
[10] = target: Mitogen-activated protein kinase 14 (Homo sapiens) (UniProt Q16539); details: at 10 µM

Ribosomal protein S6 kinase alpha-6 (Homo sapiens), sequence (Q9UK32 whole entry): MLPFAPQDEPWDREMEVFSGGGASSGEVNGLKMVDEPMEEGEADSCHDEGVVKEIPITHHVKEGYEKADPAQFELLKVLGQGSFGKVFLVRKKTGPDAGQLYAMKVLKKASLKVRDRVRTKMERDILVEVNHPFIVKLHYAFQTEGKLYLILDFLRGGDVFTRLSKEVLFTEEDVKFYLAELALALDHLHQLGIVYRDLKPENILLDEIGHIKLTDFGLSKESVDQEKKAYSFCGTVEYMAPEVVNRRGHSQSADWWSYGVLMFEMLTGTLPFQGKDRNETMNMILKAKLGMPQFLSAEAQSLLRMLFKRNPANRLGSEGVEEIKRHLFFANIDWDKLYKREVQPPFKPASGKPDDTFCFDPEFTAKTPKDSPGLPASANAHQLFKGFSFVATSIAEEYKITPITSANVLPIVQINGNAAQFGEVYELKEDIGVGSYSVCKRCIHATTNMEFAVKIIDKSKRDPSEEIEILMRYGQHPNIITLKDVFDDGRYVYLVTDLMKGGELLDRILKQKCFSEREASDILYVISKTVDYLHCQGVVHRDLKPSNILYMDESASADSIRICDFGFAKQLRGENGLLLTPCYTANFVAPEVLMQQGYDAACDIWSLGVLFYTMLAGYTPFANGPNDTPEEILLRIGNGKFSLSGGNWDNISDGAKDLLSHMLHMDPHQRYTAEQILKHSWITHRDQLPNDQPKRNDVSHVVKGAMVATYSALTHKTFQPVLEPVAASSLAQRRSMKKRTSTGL
Ribosomal protein S6 kinase alpha-3 (Homo sapiens), sequence (P51812 whole entry): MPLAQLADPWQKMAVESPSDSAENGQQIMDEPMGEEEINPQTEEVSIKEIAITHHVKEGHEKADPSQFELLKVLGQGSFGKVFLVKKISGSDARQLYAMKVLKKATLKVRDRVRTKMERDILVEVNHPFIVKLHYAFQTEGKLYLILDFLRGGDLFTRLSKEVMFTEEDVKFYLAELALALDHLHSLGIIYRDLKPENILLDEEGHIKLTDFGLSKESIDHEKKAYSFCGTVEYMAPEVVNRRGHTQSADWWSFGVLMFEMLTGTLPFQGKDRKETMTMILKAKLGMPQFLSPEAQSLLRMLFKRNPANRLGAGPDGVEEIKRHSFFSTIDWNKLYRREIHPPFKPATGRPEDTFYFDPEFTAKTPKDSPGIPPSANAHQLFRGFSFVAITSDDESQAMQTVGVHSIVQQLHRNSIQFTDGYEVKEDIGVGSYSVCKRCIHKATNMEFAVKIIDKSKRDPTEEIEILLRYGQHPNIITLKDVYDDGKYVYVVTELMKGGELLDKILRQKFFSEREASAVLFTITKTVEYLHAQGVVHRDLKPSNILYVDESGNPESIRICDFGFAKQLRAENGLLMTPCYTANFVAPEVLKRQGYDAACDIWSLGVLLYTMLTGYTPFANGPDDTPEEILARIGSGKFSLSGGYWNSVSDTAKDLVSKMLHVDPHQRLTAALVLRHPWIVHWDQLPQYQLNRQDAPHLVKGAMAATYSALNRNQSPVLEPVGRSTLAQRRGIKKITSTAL
Mitogen-activated protein kinase 14 (Homo sapiens), sequence (Q16539 whole entry): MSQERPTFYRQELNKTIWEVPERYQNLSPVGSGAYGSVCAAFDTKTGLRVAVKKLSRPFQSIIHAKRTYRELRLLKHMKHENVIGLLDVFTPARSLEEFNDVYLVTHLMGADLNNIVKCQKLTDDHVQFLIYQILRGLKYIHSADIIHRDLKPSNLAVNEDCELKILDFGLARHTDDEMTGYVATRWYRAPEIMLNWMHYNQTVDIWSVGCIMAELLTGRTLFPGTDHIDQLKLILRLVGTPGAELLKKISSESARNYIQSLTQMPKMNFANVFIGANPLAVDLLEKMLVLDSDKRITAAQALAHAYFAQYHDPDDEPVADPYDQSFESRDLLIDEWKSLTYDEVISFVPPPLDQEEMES
Ribosomal protein S6 kinase alpha-2 (Homo sapiens), sequence (Q15349 whole entry): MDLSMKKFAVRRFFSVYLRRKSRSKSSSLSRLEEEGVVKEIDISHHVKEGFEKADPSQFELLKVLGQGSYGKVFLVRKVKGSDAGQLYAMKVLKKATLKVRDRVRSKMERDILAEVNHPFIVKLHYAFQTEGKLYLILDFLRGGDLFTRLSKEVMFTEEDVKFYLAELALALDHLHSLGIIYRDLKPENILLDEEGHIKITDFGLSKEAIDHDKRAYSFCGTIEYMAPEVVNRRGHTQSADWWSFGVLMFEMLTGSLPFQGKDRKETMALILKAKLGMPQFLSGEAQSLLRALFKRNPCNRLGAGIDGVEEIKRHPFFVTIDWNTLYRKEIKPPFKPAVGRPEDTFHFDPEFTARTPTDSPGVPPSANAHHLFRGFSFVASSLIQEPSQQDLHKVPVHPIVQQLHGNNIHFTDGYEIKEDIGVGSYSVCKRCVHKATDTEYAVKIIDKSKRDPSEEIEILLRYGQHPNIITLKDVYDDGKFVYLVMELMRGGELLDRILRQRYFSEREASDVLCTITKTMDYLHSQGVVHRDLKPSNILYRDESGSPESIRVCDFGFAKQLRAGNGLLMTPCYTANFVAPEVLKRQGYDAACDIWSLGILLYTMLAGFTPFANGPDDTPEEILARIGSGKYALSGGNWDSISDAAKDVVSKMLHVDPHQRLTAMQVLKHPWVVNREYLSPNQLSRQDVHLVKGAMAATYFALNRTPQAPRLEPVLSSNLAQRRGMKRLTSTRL
Ribosomal protein S6 kinase alpha-1 (Homo sapiens), sequence (Q15418 whole entry): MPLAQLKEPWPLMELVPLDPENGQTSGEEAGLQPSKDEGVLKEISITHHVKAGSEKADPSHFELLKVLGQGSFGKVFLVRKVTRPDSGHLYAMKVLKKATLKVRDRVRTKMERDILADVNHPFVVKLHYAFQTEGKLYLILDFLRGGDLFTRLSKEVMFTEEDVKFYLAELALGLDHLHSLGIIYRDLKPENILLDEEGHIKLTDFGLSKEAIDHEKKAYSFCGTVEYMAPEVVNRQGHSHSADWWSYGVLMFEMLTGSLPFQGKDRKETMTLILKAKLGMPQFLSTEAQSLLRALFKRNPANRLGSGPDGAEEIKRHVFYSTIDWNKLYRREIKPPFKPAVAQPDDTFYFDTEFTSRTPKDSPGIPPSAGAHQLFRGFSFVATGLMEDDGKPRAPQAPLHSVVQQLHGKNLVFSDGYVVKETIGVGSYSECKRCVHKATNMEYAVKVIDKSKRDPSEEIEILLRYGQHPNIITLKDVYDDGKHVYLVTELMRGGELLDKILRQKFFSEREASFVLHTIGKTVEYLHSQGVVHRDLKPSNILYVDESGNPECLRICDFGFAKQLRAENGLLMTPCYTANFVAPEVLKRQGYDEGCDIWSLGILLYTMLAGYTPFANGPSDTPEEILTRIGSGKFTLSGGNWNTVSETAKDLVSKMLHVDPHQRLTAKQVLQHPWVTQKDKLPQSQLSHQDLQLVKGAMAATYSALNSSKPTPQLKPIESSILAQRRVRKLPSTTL

SMILES | residual activity [1] | residual activity [2] | residual activity [3] | residual activity [4] | residual activity [5] | residual activity [6] | residual activity [7] | residual activity [8] | residual activity [9] | residual activity [10]
COc1cccc(-c2cc(=O)c3ccccc3o2)c1N | 91% | 81% | 118% | 106% | 102% | 101% | 92% | 133% | 86% | 94%
COc1ccc(OC)c2c(=S)c3ccccc3[nH]c12 | 116% | 106% | 99% | 107% | 90% | 88% | 98% | 98% | 88% | 91%
O=Nc1c(-c2c(O)[nH]c3ccccc23)[nH]c2ccccc12 | 40% | 6% | 50% | 7% | 19% | 4% | 20% | 12% | 94% | 78%
O=c1cc(-c2cccc3c2Sc2ccccc2S3)oc(N2CCOCC2)c1 | 87% | 94% | 106% | 93% | 98% | 99% | 96% | 87% | 103% | 99%
Oc1ccc(-c2nc(-c3ccc(F)cc3)c(-c3ccncc3)[nH]2)cc1 | 117% | 83% | 55% | 45% | 105% | 68% | 88% | 92% |  | 
Nc1ccc2ncnc(NCCc3ccc(Oc4ccccc4)cc3)c2c1 | 58% | 41% | 49% | 45% | 89% | 65% | 66% | 77% | 90% | 91%
O=C(Nc1cccc(Nc2nccc(Nc3cccc(C(F)(F)F)c3)n2)c1)C1CC1 | 78% | 36% | 45% | 27% | 106% | 62% | 96% | 128% | 79% | 59%
O=C(Nc1cccc(Nc2cc(Nc3cccc(C(F)(F)F)c3)ncn2)c1)C1CC1 | 105% | 79% | 106% | 66% | 99% | 55% | 103% | 99% | 80% | 40%
COc1ccc(C(=O)Nc2sc3c(c2C(N)=O)CCCC3)cc1OC | 99% | 103% | 111% | 93% | 94% | 97% | 118% | 99% | 93% | 100%
O=C(O)c1ccc2c3c1cccc3c(=O)n1c3ccccc3nc21 | 103% | 79% | 51% | 37% | 90% | 55% | 81% | 73% | 95% | 94%
Nc1nc(Nc2ccc(S(N)(=O)=O)cc2)nn1C(=S)Nc1c(F)cccc1F | 4% | 3% | 0% | -1% | 0% | -1% | -2% | -2% | 88% | 53%
Nc1n[nH]c2nnc(-c3c(-c4ccccc4)nn4ccccc34)cc12 | 108% | 93% | 111% | 96% | 90% | 68% | 102% | 88% | 78% | 33%
O=C1c2ccccc2-[n+]2ccc3c([nH]c4ccccc43)c21 | 97% | 116% | 55% | 50% | 101% | 90% | 95% | 102% | 87% | 85%
NC(=O)c1ccc2[nH]c(-c3ccc(Oc4ccc(Cl)cc4)cc3)nc2c1 | 91% | 67% | 30% | 11% | 18% | 5% | 27% | 29% | 90% | 84%
CC(C)n1cnc2c(NCc3ccccc3)nc(NCCCO)nc21 | 102% | 82% | 101% | 87% | 101% | 72% | 81% | 91% | 87% | 82%
Cc1ccc(S(=O)(=O)/C=C/C#N)cc1 | 94% | 121% | 116% | 120% | 102% | 109% | 74% | 112% | 94% | 97%
CCOc1cc2ncnc(Nc3cccc(Br)c3)c2cc1OCC | 100% | 72% | 102% | 40% | 90% | 48% | 92% | 46% | 57% | 13%

SMILES | residual activity [1] | residual activity [2] | residual activity [3] | residual activity [4] | residual activity [5] | residual activity [6] | residual activity [7] | residual activity [8] | residual activity [9] | residual activity [10]
O=c1c2ccccc2[nH]c(=S)n1CCN1CCC(=C(c2ccc(F)cc2)c2ccc(F)cc2)CC1 | 113% | 61% | 79% | 50% | 119% | 100% | 114% | 91% | 97% | 104%
Cn1cc(/C=C2\C(=O)Nc3ccc(S(N)(=O)=O)cc32)c2ccccc21 | 9% | 6% | 9% | 1% | 4% | 0% | 21% | 10% | 94% | 96%
Cc1nc(-c2ccccc2)c(-c2ccncc2)o1 | 88% | 97% | 60% | 64% | 100% | 92% | 81% | 117% | 57% | 14%
O=[N+]([O-])c1ccc(-c2nc(-c3ccc(F)cc3)c(-c3ccncc3)[nH]2)cc1 | 101% | 104% | 60% | 62% | 103% | 97% | 91% | 83% | 1% | 2%
CC[n+]1c(/C=C/N(C)c2ccccc2)n(-c2ccccc2)c2ccc(-c3nc4ccccc4s3)cc21 | 114% | 84% | 94% | 64% | 117% | 97% | 102% | 87% | 111% | 73%
O=C1NC(=O)/C(=C/c2ccc3c(c2)OC(F)(F)O3)S1 | 125% | 65% | 56% | 35% | 117% | 99% | 125% | 103% | 99% | 109%
O=C1Nc2cc(Br)ccc2/C1=C1/Nc2ccccc2/C1=N\O | 72% | 73% | 24% | 6% | 17% | 28% | 38% | 24% | 85% | 83%
CO[C@H]1C[C@@H]2CC[C@@H](C)[C@@](O)(O2)C(=O)C(=O)N2CCCC[C@H]2C(=O)O[C@H]([C@H](C)C[C@@H]2CC[C@@H](O)[C@H](OC)C2)CC(=O)[C@H](C)/C=C(\C)[C@@H](O)[C@@H](OC)C(=O)[C@H](C)C[C@H](C)/C=C/C=C/C=C/1C | 110% | 112% | 44% | 55% | 102% | 90% | 105% | 112% | 72% | 83%
CO[C@H]1[C@@H](OC)C[C@H](C)[C@@H](OC)C2=CC(=O)C=C(NC(=O)/C(C)=C/C=C/[C@H](OC)[C@@H](OC(N)=O)/C(C)=C/[C@@H]1C)C2=O | 115% | 84% | 50% | 36% | 93% | 104% | 113% | 91% |  | 
CN(C)c1ccc(/C=C2\C(=O)Nc3ccccc32)cc1 | 66% | 34% | 47% | 16% | 74% | 25% | 91% | 40% | 102% | 106%
COc1ccc(S(=O)(=O)N(CCO)c2ccccc2CN(C)C/C=C/c2ccc(Cl)cc2)cc1 | 119% | 103% | 60% | 61% | 106% | 92% | 108% | 90% | 93% | 96%
O=C1Nc2ccc(Br)cc2/C1=C\c1cc2c([nH]1)CCCC2 | 84% | 81% | 45% | 37% | 79% | 76% | 79% | 113% |  | 
O=C1NC(=O)/C(=C\c2ccc3nccnc3c2)S1 | 112% | 83% | 61% | 35% | 114% | 78% | 101% | 99% | 82% | 91%
N#Cc1cnc2cnc(NCc3cccnc3)cc2c1Nc1ccc(F)c(Cl)c1 | 2% | 1% | 0% | -1% | 0% | 0% | 97% | 93% | 87% | 89%
COc1ccc(CNc2nc(N(CCO)CCO)nc3c2ncn3C(C)C)cc1 | 90% | 59% | 31% | 22% | 11% | 5% | 84% | 56% | 96% | 89%
CC(C)n1cnc2/c(=N/c3cccc(Cl)c3)nc(NCCO)[nH]c21 | 50% | 22% | 15% | 6% | 6% | 2% | 34% | 21% | 84% | 74%
